# Screening data: PubChem BioAssay, National Center for Advancing Translational Sciences (NCATS)
# FUS suppressor: rescues growth of FUS-expressing yeast; S. cerevisiae FUS-expressing, growth rescue, OD600, 24 h; Potency, µM (doses to about 76.6 µM), actives largely listed as activators; 390,000 tested, 0.24% active; AID 1347120;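 also: plate controls were DMSO vehicle for no effect and reference control for full effect; nearly all actives have a fitted effect of over 55% in size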
#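 FUS-expressing yeast, raffinose-pregrown, induced in 2% galactose minimal medium at OD 0.005; compounds in a dilution series, 24hr at 30C. Growth restoration read as absorbance at 600 nm. CP55940 positive control, DMSO negative.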
# aSyn rescue: inhibitors of alpha-synuclein toxicity in yeast; Yeast expressing alpha-synuclein, growth rescue, BacTiter-Glo, 24 h; 370,000 tested, 0.14% active; Potency, µM (doses to about 46.1 µM), for inactives: top-dose growth rescue (activation), hits mostly activators; AID 652106; also: % of control where 0% means no effect; nearly all actives have a fitted effect of over 65% in size
#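 Rescue of yeast growth: cells expressing toxic alpha-synuclein, induced in galactose at OD600 0.02, incubated with compound 24 h at 30 C. ATP luminescence quantified growth; inhibitors of toxicity appear as activators.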
# uPA generation: cell surface uPA generation inhibition. Potency, µM (top dose mostly 38.3 µM), without a hit: top-dose activity change, negative = inhibition, most hits filed as inhibitors. cell surface uPA generation assay, qHTS. 330,000 tested, 0.31% active; active = well fitted inhibition curve with a large enough effect; inconclusive = small, poorly fitted or top-dose-only effect; inactive = no such curve, though single readings can be large or run the other way; tested in mouse RAW 264.7 cells; also: % is scaled to controls: 0 for no effect and ±100 for the full control effect; nearly all actives have a fitted effect of over 55% in size
# Chronic BCR inh: blocks chronic active B-cell receptor signaling. ABC-DLBCL IkBa-CBG/CBR reporter, luminescence ratio, 4 h. 340,000 tested, 0.05% active. Potency, µM (titrated, usually from 46.1 µM), inactives show at the top dose activity change, negative = inhibition, usual class: inhibitors; active = well fitted inhibition curve with a large enough effect in the signal ratio, with a control signal flat, not every such curve was filed as active; inconclusive = small, poorly fitted or top-dose-only effect, or effect the other way, or a change in a side signal; the % refers to the signal ratio;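 also: plate controls were basal doxycycline-induced cells for no effect and cells given 10 µM MG132 for full effect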
#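 Concentration-response series (up to 46 uM) were applied to TMD8 dual-reporter cells for 4 h at 37C with doxycycline. Green/red ratio, after filter-overlap correction, defined %Activity; red signal alone was normalised to basal cells and zero luminescence.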
# TDP43 rescue: rescues yeast growth from TDP-43 toxicity; TDP-43 expressing yeast growth rescue, BacTiter-Glo, 24 h; Potency, µM (series often up to 46.1 µM), for inactives: at the highest dose growth rescue (activation), most hits filed as activators; 410,000 tested, 1.8% active; AID 652104; also: % of control where 0% means no effect; nearly all actives have a fitted effect of over 50% in size
#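 Readout is BacTiter-Glo luminescence of cell growth, so inhibitors register as activators. TDP-43-expressing yeast at OD600=0.02 in galactose medium, after raffinose pregrowth to mid-log, were incubated with compound for 24 hr at 30 deg C.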
# Abeta rescue: A-beta toxicity reversal in yeast; yeast expressing A-beta42, growth rescue, OD600, 48 h; response scale: 0% DMSO, 100% iron-clioquinol control; Potency, µM (titrated, usually from 46.1 µM), actives largely listed as activators; 410,000 tested, 0.063% active; AID 1347071; also: nearly all actives have a fitted effect of over 55% in size
#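 Growth rescue measured by 600 nm absorbance after 48 h yeast culture at 30 C with compound. Values normalized between DMSO and an equimolar ferric chloride plus clioquinol control.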
# Active calls of the source: *; i = inactive; ? = inconclusive; . = not tested or not shown; [ ] = another dose, or the depositor's remark. The list is not random: actives were taken first. Their share in the collection is about 2.3%. Unless noted, calls follow the shape of the dose curve; as a rule, active = well fitted curve in the direction sought with a large enough effect; inconclusive = small, poorly fitted or top-dose-only effect, or another doubt; inactive = no such curve, though single readings can be large; an effect the other way counts as inactive or inconclusive. Potency is read from the fitted curve at half-maximal effect.
SMILES,FUS suppressor,aSyn rescue,uPA generation,Chronic BCR inh,TDP43 rescue,Abeta rescue
c1ccc(-c2nc3c4ccccc4ccn3c2Cc2ccsc2)cc1,i,-2%,.,.,11%,i
Nc1nc(SCc2ccc(Cl)cc2)ns1,i,-5%,6%,0%,16µM*,?
Cc1nc(N2CCOCC2)c2c(C(=O)N3CCN(c4cccc(C(F)(F)F)c4)CC3)c(C)oc2n1,i,.,.,.,?,i
CC(Sc1nnc(NC2CCCCC2)s1)C(=O)Nc1ccc2c(c1)C(=O)c1ccccc1C2=O (stereo unspecified),?,2%,-6%,3%,35µM*,i
O=C(Nc1cccc(C(=O)N2CCCC2)c1)C1CCC1,i,-1%,15%,.,-6%,i
CCOc1ccc(NC(=O)NNC(=O)c2ccc(CC)s2)cc1,i,-1%,14%,-4%,-5%,i
O=C(COc1ccc(Cl)cc1)NCCSCc1cccc(Cl)c1,i,18%,5%,11%,16µM*,i
CC1CCCC(NC(=O)c2ccc3c(c2)N(Cc2ccccc2)C(=O)CS3=O)C1C (stereo unspecified),i,-5%,-5%,5%,-6%,i
N/C(=N\OC(=O)c1ccc(Cl)c(Cl)c1)c1cccc(CSc2ccccn2)c1,i,-49%,-7%,?,11µM*,i
O=C(Nc1ccc2c(c1)OCCO2)C1C(c2ccccc2)=Nc2ccccc2N1C(=O)c1cccnc1 (stereo unspecified),7.9µM*,-2%,.,.,-20%,i
Brc1cc2c(cc1Br)OCCOCCOCCO2,i,0%,-6%,-10%,20µM*,i
Cc1cc(/C=N/NC(N)=S)c(C)n1-c1ccc(Cl)cc1,?,2%,-25%,?,?,10µM*
O=C(Nc1ccccc1Cl)c1ccc(-c2ccccn2)s1,i,-1%,-5%,?,11µM*,i
CC(C)N(C(=O)[C@H]1CC(CC(=O)NCCC2=CCCCC2)C(=O)N2CCc3c([nH]c4ccccc34)[C@]12C)C(C)C (stereo partly specified),?,?,14%,5%,35µM*,i
Cc1ccc(CNC(=O)CCSCc2cnn(-c3ccccc3)c2-n2cccc2)cc1,i,.,.,.,20µM*,i
COc1ccccc1NC(=O)Cc1ccc(-c2ccccc2)cc1,i,-12%,-27%,-12%,16µM*,i
Cn1cc(C(=O)N/N=C/C(Br)=C/c2ccccc2)ccc1=O,i,7%,5.6µM*,?,15%,i
Cc1cccc(C)c1Cn1c(C)c(C(=O)NCc2ccc([N+](=O)[O-])cc2)sc1=O,?,9%,.,.,11µM*,i
Cc1c(C)n(C)c2ccc(C(=O)N3CCN(c4ccccn4)CC3)cc12,i,5%,8%,4%,17%,i
Cc1ccccc1-n1c(C)cc(/C=N/NC(=O)c2ccncc2)c1C,i,0%,.,?,5%,i
c1ccc2c(c1)OCCc1c-2[nH]c2ccccc12,i,-3%,5%,?,13µM*,i
CCOc1ccc(/C=C2\SC(=S)NC2=O)cc1OC,i,-1%,-7%,?,-8%,i
Cc1ccc(S(=O)(=O)N2CCN(C(=O)CCN3C(=O)c4ccccc4C3=O)CC2)cc1C,i,2%,-14%,-1%,16µM*,i
Cc1nc(C)c(-c2csc(Nc3ccc(Cl)cn3)n2)s1,i,-27%,.,.,13µM*,i
Cc1ccc(C(C)C)c(Oc2nnnn2-c2ccccc2)c1,i,-24%,?,12%,0%,i
SMILES,FUS suppressor,aSyn rescue,uPA generation,Chronic BCR inh,TDP43 rescue,Abeta rescue
Cc1ccc(-c2nc3cccnc3o2)cc1NC(=O)COc1ccc(C(C)(C)C)cc1,32µM*,-11%,-2%,?,?,i
COc1cc(NC(=O)CSc2nc3nc(C)c(Cc4ccccc4)c(C)n3n2)cc(OC)c1,?,.,.,12%,22%,i
CCN(CC)c1ccc(N)cc1,i,-15%,-29%,4%,29%,i
O=C(O)c1ccc2c(c1)S(=O)(=O)N=C1CCCCCN12,i,-2%,-5%,1%,-37%,i
COc1cc(C(C)=O)ccc1OCC(=O)c1cc(C)n(C2CC2)c1C,i,5%,1%,?,25µM*,i
O=C(CCN1C(=O)/C(=C/c2ccccc2Cl)SC1=S)NC1C=CS(=O)(=O)C1 (stereo unspecified),i,4%,7.9µM*,?,16%,i
Oc1cccc(NC(=S)Nc2ccc(SC(F)F)cc2)c1,i,-4%,-3%,0%,19%,i
O=C1N=C(N2CCCCC2)S/C1=C\c1ccc(Cl)cc1,i,3%,5%,0%,27%,i
O=C(O)C1C2C=CC(C2)C1C(=O)NCc1ccc2c(c1)OCO2 (stereo unspecified),i,3%,?,4%,2%,i
Cc1occc1C(=O)N/N=C/C(Br)=C/c1ccccc1,i,-14%,-13%,?,14µM*,i
c1ccc2cc3[nH]c(CNc4nc(N5CCOCC5)nc5c4ncn5-c4ccsc4)nc3cc2c1,14µM*,.,.,.,.,.
Cc1ccccc1OCC(=O)NNC(=S)NC(=O)c1ccco1,i,?,.,?,7.1µM*,?
CCOc1cccc(/C=N/NS(=O)(=O)c2ccc(C)c([N+](=O)[O-])c2)c1O,i,0%,6%,?,-4%[9.22 µM],i
CCn1c2ccccc2c2cc(NC(=O)c3cc(OC)cc(OC)c3)ccc21,.,3%,2.2µM*,?,7%,i
C[C@H](CO)N1C[C@H](C)[C@@H](CN(C)S(=O)(=O)c2cccs2)Oc2ccc(NC(=O)Nc3ccc4c(c3)OCO4)cc2C1=O,?,-7%,-13%,-4%,6%,i
Cc1c(C(=O)Nc2cccc(-c3nc4ccccc4s3)c2)oc2ccccc12,i,.,.,.,2%,i
CCOC(=O)C1CCN(C(=O)c2oc3ccc4c(c3c2C)C(O)CC2(CCCCC2)O4)CC1 (stereo unspecified),?,9%,1%,7%,25µM*,i
